# Several values for one entry are separate records, joined by “and”; a condition that tells them apart may be missing. Equal values may be shown once. Results filed as inconclusive are left out. A call without a number means that no potency is given here. Some compounds were tested as several samples or in several runs, with calls that do not always agree. Activity calls are given as the source filed them. Calls come from the whole dose curve; as a rule, active = well fitted curve in the direction sought with a large enough effect in the repeat runs; inconclusive = weak or mixed curves; inactive = no such curve, though single readings can be large; an effect the other way counts as inactive or inconclusive.
# Assays:
# [1] = Human pregnane X receptor (PXR) small molecule agonists, qHTS cell viability counter screen (AID 1346977); conditions: PXR-Luc HepG2 viability, CellTiter-Fluor, 24 h; series mostly up to 92.4 µM; note: nearly all actives have a fitted effect of over 50% in size
# How it was run: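 Measures live-cell protease fluorescence (CellTiter-Fluor) in PXR-Luc HepG2 cells treated 24hr with compounds at 37C. Cells had 5hr to attach before pin transfer of DMSO solutions.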
# [2] = Caspase-3/7 induction in HepG2 cells by small molecules, qHTS assay (AID 1346978); conditions: HepG2 caspase-3/7 activation, Caspase-Glo luminescence, 17 h; series mostly up to 92.4 µM; note: nearly all actives have a fitted effect of over 15% in size
# How it was run: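 Caspase-3/7 induction was measured by Caspase-Glo 3/7 luminescence (30 min, room temperature) after a 17 hr compound exposure of wild-type HepG2 cells seeded at 2,000 per well and pre-incubated 5 hr.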
# [3] = Caspase-3/7 induction in CHO-K1 cells by small molecules, qHTS assay (AID 1346980); conditions: CHO-K1 caspase-3/7 induction, Caspase-Glo luminescence, 17 h; series mostly up to 92.4 µM; note: nearly all actives have a fitted effect of over 15% in size
# How it was run: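 Luminescent Caspase-Glo 3/7 read (30min, room temperature) quantified apoptosis induction. Cells were wild-type CHO-K1, treated with compound for 17hr at 37 C and 5% CO2.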
# [4] = Caspase-3/7 induction in HepG2 cells by small molecules, qHTS cell viability counter screen (AID 1346981); conditions: CellTiter-Fluor fluorescence, 17 h; series mostly up to 92.4 µM; note: nearly all actives have a fitted effect of over 30% in size
# How it was run: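 In this quantitative HTS counter screen, compounds delivered in DMSO were left on unmodified HepG2 cells for 16 hr at 37 C. Viability was then determined fluorometrically with CellTiter-Fluor, in parallel with caspase-3/7 induction in the same wells.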
# [5] = target: Nuclear receptor subfamily 1 group I member 2 (Homo sapiens) (UniProt O75469); assay: Human pregnane X receptor (PXR) small molecule agonists, qHTS assay (AID 1346982); conditions: PXR-Luc HepG2, CYP3A4 luciferase reporter, 24 h; series mostly up to 92.4 µM; note: nearly all actives have a fitted effect of over 35% in size; note: potency is the fitted concentration of half-maximal effect
# Chain of Nuclear receptor subfamily 1 group I member 2 (Homo sapiens) (O75469 whole entry, looked up): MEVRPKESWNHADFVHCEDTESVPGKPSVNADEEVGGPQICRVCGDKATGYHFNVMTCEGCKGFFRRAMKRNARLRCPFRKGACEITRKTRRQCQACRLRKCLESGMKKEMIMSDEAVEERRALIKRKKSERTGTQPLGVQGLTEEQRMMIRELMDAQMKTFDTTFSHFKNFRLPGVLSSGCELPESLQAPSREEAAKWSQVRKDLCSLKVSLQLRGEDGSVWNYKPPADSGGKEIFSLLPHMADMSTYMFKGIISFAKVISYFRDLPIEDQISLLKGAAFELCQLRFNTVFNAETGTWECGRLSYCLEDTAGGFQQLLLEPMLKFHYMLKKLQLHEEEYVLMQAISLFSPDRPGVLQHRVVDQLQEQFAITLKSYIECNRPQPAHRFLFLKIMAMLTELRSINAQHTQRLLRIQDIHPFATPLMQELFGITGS
# How it was run: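 Reporter HepG2 cells expressing PXR-Luc are cultured in charcoal-stripped FBS (5%), treated with compounds for 24 hr at 37 C, and assayed by ONE-Glo luminescence after 30 min at room temperature.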
# [6] = target: Cytochrome P450 2D6 (Homo sapiens) (UniProt P10635); assay: Cytochrome P450 Family 2 Subfamily D Member 6 (CYP2D6) small molecule antagonists: luciferase reporter qHTS assay (AID 1671196); conditions: P450-Glo CYP2D6 enzyme assay, luciferin luminescence, 1 h; series mostly up to 115 µM; note: nearly all actives have a fitted effect of over 50% in size; note: potency is the fitted concentration of half-maximal effect
# Chain of Cytochrome P450 2D6 (Homo sapiens) (P10635 whole entry, looked up): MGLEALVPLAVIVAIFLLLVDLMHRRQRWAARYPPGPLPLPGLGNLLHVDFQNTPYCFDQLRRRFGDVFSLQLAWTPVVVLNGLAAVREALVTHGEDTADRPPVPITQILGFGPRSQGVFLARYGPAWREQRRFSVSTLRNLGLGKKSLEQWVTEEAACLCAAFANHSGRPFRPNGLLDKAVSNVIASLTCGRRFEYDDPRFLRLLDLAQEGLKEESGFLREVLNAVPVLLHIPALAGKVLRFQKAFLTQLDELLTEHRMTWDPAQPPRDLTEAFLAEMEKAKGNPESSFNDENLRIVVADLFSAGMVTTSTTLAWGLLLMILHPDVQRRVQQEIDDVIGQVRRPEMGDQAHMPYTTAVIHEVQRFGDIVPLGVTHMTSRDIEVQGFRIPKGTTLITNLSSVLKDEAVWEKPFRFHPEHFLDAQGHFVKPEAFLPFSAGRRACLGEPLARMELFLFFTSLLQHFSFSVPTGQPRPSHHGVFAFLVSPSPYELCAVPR
# How it was run: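 Test chemicals meet CYP2D6 plus proluciferin substrate (10 min, RT); NADPH regenerating solution then drives turnover for 1 h. Detection reagent halts the reaction; luminescence measured after 20 min.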
# [7] = target: Cytochrome P450 2C19 (Homo sapiens) (UniProt P33261); assay: Cytochrome P450 Family 2 Subfamily C Member 19 (CYP2C19) small molecule antagonists: luciferase reporter qHTS assay (AID 1671197); conditions: P450-Glo CYP2C19 enzyme, luciferin luminescence, 1 h; series mostly up to 115 µM; note: nearly all actives have a fitted effect of over 65% in size; note: potency is the fitted concentration of half-maximal effect
# Chain of Cytochrome P450 2C19 (Homo sapiens) (P33261 whole entry, looked up): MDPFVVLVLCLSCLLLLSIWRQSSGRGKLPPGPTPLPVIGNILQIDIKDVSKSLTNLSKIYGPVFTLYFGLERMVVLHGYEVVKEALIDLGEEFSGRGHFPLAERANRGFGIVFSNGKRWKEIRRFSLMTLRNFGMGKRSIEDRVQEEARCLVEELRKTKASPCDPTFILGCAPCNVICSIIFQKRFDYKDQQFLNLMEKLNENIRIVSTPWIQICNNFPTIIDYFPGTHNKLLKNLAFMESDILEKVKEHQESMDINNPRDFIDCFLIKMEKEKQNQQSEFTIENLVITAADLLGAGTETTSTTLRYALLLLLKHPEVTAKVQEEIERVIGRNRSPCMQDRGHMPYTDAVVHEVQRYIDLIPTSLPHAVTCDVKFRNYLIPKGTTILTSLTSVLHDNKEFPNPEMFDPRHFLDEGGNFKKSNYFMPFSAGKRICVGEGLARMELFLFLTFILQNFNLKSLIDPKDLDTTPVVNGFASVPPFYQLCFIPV
# How it was run: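 Luminescent readout of CYP2C19 activity: luciferin product detected 20 min after adding detection reagent. Before that, compound and enzyme-substrate mix preincubated 10 min at room temperature; NADPH-regenerating system started a 1 h, 37C reaction. Ketoconazole as positive control.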
# [8] = target: Cytochrome P450 2C9 (Homo sapiens) (UniProt P11712); assay: Cytochrome P450 Family 2 Subfamily C Member 9 (CYP2C9) small molecule antagonists: luciferase reporter qHTS assay (AID 1671198); conditions: P450-Glo CYP2C9 enzyme assay, luciferin luminescence; series mostly up to 115 µM; note: nearly all actives have a fitted effect of over 50% in size; note: potency is the fitted concentration of half-maximal effect
# Chain of Cytochrome P450 2C9 (Homo sapiens) (P11712 whole entry, looked up): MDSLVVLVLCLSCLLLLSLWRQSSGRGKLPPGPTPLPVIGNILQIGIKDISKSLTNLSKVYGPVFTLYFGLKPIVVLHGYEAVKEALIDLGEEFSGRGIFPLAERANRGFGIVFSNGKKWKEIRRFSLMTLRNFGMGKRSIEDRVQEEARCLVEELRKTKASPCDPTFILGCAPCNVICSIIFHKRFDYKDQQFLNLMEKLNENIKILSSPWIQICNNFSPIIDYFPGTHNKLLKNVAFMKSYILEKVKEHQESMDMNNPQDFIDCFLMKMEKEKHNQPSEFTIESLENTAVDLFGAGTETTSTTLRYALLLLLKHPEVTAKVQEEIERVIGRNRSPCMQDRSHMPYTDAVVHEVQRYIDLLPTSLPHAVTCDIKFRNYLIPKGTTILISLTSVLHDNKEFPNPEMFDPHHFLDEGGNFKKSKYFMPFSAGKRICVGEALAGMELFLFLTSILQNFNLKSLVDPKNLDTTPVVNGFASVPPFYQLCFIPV
# How it was run: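 Enzyme-substrate mix preincubated with compound 10 min at room temperature; reaction started with NADPH regeneration solution, 1 h 37C. Luminescent luciferin product read after 20 min detection reagent.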
# [9] = target: Cytochrome P450 1A2 (Homo sapiens) (UniProt P05177); assay: Cytochrome P450 Family 1 Subfamily A Member 2 (CYP1A2) small molecule antagonists: luciferase reporter qHTS assay (AID 1671199); conditions: P450-Glo CYP1A2 enzyme, luciferin luminescence, 1 h; series mostly up to 115 µM; note: nearly all actives have a fitted effect of over 50% in size; note: potency is the fitted concentration of half-maximal effect
# Chain of Cytochrome P450 1A2 (Homo sapiens) (P05177 whole entry, looked up): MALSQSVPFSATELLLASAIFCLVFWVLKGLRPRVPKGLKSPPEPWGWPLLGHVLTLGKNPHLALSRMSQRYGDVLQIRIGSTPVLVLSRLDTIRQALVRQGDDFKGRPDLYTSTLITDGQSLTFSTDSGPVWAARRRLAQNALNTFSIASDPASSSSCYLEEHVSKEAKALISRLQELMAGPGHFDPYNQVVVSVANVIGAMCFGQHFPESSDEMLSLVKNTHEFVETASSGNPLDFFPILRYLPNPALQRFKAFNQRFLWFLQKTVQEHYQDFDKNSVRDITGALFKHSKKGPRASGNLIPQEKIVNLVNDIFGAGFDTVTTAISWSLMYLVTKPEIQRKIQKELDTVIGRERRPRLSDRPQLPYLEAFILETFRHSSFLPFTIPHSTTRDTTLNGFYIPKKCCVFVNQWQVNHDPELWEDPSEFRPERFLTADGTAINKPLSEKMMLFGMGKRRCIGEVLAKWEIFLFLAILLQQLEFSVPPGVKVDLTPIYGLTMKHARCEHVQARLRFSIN
# How it was run: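 Steps: enzyme-substrate mix dispensed; test compounds and furafylline control pinned in; 10 min room temperature; NADPH regeneration solution added, 1 h; reaction stopped with luciferin detection reagent; luminescence read after 20 min.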
# [10] = target: Cytochrome P450 3A4 (Homo sapiens) (UniProt P08684); assay: Cytochrome P450 Family 3 Subfamily A Member 4 (CYP3A4) small molecule antagonists: luciferase reporter qHTS assay (AID 1671201); conditions: P450-Glo CYP3A4 enzyme, luciferin luminescence, 1 h; series mostly up to 115 µM; note: nearly all actives have a fitted effect of over 50% in size; note: potency is the fitted concentration of half-maximal effect
# Chain of Cytochrome P450 3A4 (Homo sapiens) (P08684 whole entry, looked up): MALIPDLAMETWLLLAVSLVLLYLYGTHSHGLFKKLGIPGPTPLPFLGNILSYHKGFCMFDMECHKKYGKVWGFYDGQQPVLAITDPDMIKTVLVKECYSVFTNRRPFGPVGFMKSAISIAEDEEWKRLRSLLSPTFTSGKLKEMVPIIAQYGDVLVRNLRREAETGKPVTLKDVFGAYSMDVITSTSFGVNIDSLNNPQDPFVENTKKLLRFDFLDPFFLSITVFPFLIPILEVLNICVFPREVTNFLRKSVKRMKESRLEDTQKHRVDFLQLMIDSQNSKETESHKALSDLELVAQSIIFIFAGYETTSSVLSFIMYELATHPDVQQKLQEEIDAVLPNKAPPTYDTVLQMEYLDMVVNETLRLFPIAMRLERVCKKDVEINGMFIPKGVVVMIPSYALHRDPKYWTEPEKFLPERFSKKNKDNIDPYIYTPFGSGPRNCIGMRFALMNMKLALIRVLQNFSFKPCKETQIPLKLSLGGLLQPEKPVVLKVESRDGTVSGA
# How it was run: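 Inhibition of CYP3A4 is measured as loss of light: the enzyme converts a proluciferin substrate to luciferin, detected luminescently. Reaction ran 1 h at room temperature with NADPH regeneration after a 10 min compound preincubation.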
# [11] = Caspase-3/7 induction in CHO-K1 cells by small molecules, qHTS cell viability counter screen (AID 1346979); conditions: CellTiter-Fluor fluorescence, 17 h; series mostly up to 92.4 µM; note: nearly all actives have a fitted effect of over 35% in size
# How it was run: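 In the same wells as the caspase read, viability of compound-treated wild-type CHO-K1 cells was assessed using CellTiter-Fluor, added after 16hr at 37C and measured by fluorescence following 1hr further incubation.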
# [12] = target: Nuclear receptor subfamily 1 group I member 2 (Rattus norvegicus) (UniProt Q9R1A7); assay: Rat pregnane X receptor (rPXR) activation by small molecules, qHTS assay (AID 1346983); conditions: rPXR luciferase reporter cells, One-Glo luminescence, 24 h; stronger effect = higher value; note: nearly all actives have a fitted effect of over 20% in size
# Chain of Nuclear receptor subfamily 1 group I member 2 (Rattus norvegicus) (Q9R1A7 whole entry, looked up): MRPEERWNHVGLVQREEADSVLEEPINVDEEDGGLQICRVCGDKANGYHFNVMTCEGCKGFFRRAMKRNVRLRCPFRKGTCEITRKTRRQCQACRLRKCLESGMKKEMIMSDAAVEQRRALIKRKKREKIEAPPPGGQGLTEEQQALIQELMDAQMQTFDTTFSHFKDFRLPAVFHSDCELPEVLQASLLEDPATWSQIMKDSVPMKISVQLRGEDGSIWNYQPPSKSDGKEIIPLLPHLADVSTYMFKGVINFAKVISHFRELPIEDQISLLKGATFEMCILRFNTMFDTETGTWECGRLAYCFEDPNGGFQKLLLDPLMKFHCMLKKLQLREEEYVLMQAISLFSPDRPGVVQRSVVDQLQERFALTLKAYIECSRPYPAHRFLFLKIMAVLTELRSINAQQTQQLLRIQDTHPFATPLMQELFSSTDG
# How it was run: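 Luminescent readout (One-Glo luciferase, 30 min room temperature) followed 24 hr compound treatment at 37 C of rPXR cells plated 2,000 per well and preincubated 5hr; qHTS format with compounds delivered in DMSO.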
# [13] = target: Nuclear receptor subfamily 1 group I member 2 (Homo sapiens) (UniProt O75469); assay: CYP3A4 induction through human pregnane X receptor (PXR) by small molecules, qHTS assay (AID 1346984); conditions: DPX-2 HepG2 PXR, CYP3A4-luciferin luminescence, 24 h; series mostly up to 46.1 µM; note: nearly all actives have a fitted effect of over 40% in size
# How it was run: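 Induction measured in HepG2-based DPX-2 cells co-expressing human PXR and a CYP3A4 promoter-driven luciferase. After a 24-hour compound exposure, cells received CYP3A4 luciferin substrate at 3uM final for 3 hours, and light output was then recorded.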
# [14] = target: Nuclear receptor subfamily 1 group I member 2 (Homo sapiens) (UniProt O75469); assay: Human pregnane X receptor (PXR) activation by small molecules, qHTS assay (AID 1346985); conditions: DPX-2 HepG2 CYP3A4-luciferase, 24 h; series mostly up to 38.3 µM; note: nearly all actives have a fitted effect of over 40% in size
# How it was run: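 DPX-2 cells (HepG2 co-transfected with a PXR response element and a CYP3A4-promoter luciferase construct) were seeded at 2,000 per well, rested 5 hr at 37C, then exposed to DMSO-dissolved compounds for 24 hr. Activation was read as luciferase luminescence.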
# [15] = target: Voltage-gated inwardly rectifying potassium channel KCNH2 (Homo sapiens) (UniProt Q12809); assay: Human Ether-a-go-go-Related Gene (hERG) channel small molecule antagonists: fluorescence cell-based qHTS assay (AID 1671200); conditions: hERG-U2OS cells, FluxOR thallium flux fluorescence; series mostly up to 76.8 µM
# Chain of Voltage-gated inwardly rectifying potassium channel KCNH2 (Homo sapiens) (Q12809 whole entry, looked up): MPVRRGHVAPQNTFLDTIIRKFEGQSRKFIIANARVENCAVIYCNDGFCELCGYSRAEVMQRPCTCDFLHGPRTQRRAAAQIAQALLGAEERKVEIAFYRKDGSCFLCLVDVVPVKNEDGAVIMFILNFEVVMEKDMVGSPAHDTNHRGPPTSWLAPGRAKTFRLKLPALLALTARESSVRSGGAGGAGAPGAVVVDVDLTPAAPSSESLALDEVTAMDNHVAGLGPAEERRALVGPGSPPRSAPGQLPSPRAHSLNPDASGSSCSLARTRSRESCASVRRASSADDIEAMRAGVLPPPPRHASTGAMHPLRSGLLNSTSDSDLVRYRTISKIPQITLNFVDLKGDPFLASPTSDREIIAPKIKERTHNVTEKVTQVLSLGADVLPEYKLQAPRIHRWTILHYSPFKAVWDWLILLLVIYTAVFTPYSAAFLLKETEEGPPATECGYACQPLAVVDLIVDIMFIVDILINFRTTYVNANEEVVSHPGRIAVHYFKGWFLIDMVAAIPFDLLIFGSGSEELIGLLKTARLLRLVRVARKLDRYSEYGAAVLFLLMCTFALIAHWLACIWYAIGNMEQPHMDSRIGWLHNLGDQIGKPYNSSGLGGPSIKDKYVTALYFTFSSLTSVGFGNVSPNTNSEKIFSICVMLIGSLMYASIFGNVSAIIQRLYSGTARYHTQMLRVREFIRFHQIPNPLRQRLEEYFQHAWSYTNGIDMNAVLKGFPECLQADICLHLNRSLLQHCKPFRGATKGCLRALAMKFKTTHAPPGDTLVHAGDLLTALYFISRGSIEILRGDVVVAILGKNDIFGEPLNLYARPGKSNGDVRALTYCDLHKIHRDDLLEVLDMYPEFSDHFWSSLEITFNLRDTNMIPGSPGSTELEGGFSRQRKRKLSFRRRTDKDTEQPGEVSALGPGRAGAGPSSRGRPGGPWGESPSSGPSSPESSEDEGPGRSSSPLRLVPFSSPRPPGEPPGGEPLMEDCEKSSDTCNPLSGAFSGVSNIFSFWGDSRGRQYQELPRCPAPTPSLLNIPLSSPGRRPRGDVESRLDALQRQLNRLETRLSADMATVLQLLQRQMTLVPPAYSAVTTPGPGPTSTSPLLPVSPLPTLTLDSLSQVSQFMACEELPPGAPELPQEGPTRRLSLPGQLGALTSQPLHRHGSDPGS
# How it was run: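 Quantitative HTS in hERG-U2OS cells: thallium entry through the channel reports activity, read as continuous 480/540 nm fluorescence over 2 min after stimulus addition.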
SMILES,Potency [1],Potency [2],outcome [3],Potency [4],Potency [5],Potency [6],Potency [7],Potency [8],Potency [9],Potency [10],Potency [11],max activation [12],Potency [13],outcome [14],Potency [15]
CN(C)c1ccc(Cc2ccc(N(C)C)cc2)cc1,inactive,inactive,inactive,inactive,30.8 µM (active) and 43.3 µM (active),40.1 µM (active),179 nM (active) and 356 nM (active),12.7 µM (active) and 31.7 µM (active),2.26 µM (active) and 5.03 µM (active),35.7 µM (active) and 15.9 µM (active),,,,,
C[Si]1(C)O[Si](C)(C)O[Si](C)(C)O[Si](C)(C)O1,inactive,inactive,inactive,inactive,inactive,inactive,inactive,,inactive,inactive,inactive,,,,
NCCNCCN,inactive,inactive,inactive,inactive,inactive,63.5 µM (active),inactive,,71.2 µM (active) and inactive,inactive,,,,,
CCCCCCCCCCCCCCCCO,inactive,inactive,inactive,inactive,inactive,inactive,inactive,17.8 µM (active) and inactive,inactive,inactive,,-1.74% (inactive),inactive,inactive,inactive
CC(C)CC(C)O (stereo unspecified),inactive,inactive,inactive,inactive,inactive,inactive,inactive,,,inactive,inactive,,,,inactive
O=C1CCCC1,inactive,inactive,inactive,inactive,inactive,inactive,inactive,,inactive,inactive,,,,,inactive
CC(=O)OCc1ccccc1,inactive,inactive,inactive,inactive,inactive,inactive,inactive,inactive,inactive,inactive,,,,,
CC(=O)OC1CC(C)OC(C)O1 (stereo unspecified),inactive,inactive,inactive,inactive,inactive,inactive,70.1 µM (active) and inactive,,inactive,inactive,,,,,inactive
NCCN1CCNCC1,inactive,inactive,inactive,inactive,inactive,,inactive,inactive,inactive,inactive,,,,,inactive
Brc1ccc(Br)c(Br)c1,inactive,,inactive,inactive,inactive,inactive,inactive,,inactive,inactive,,,,,
N#Cc1ccccc1,inactive,,inactive,inactive,inactive,inactive,inactive,inactive,inactive,inactive,,,,,inactive

# Source: PubChem BioAssay (Tox21)
